Sampled rows, rich in hits. Any-hit rate of the full collection: about 2.6%.
Cruzain noTriton – qHTS Assay for Promiscuous and Specific Inhibitors of Cruzain (without detergent). Cruzipain (Trypanosoma cruzi), P25779. purified cruzain, Z-FR-AMC fluorescence, no detergent. Potency, µM, inactives show max response, negative = inhibition, actives largely listed as inhibitors. 200,000 tested, 2.3% active;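 further: plate controls were enzyme without inhibitor for no effect and buffer without enzyme for full effect; nearly all actives have a fitted effect of over 40% in size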
Target sequence (P25779 123-467 limits assumed): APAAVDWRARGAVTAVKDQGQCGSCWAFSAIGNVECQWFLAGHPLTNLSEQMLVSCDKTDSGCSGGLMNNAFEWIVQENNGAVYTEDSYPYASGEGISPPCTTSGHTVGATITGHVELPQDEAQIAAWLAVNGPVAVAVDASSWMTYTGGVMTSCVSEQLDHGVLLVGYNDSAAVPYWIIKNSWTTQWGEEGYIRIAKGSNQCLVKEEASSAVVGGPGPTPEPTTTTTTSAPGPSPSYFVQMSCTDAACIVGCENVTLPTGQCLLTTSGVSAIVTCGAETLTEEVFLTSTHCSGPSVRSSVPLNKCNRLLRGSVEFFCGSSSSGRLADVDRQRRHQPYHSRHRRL
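Detergent-free condition (0.00005% Triton X-100) in acetate buffer pH 5.5 with DTT. 1.5 nM enzyme and compound were pre-mixed 15 min, then 2 uM Z-FR-AMC substrate added; reaction progress from fluorescence change between first and third reads (60 s).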
Cruzain Triton – qHTS Assay for Promiscuous and Specific Inhibitors of Cruzain (with detergent); purified cruzain, Z-FR-AMC fluorescence, 0.01% Triton; Potency, µM, inactives show max response, negative = inhibition, actives largely listed as inhibitors; 200,000 tested, 0.43% active; AID 1478, 2009;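 further: plate controls were neutral wells for no effect and buffer without enzyme for full effect; nearly all actives have a fitted effect of over 40% in size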
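Z-FR-AMC hydrolysis (2 uM substrate) by cruzain (1.5 nM) monitored kinetically at ex 360/em 450 nm after 15 min room-temperature compound exposure; 0.01% Triton X-100, pH 5.5, 5 mM DTT.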
* = called active by the depositor; ? = inconclusive; . = no result shown; ! = repeats disagree. The call rests on the fitted dose curve; in most records, active means well fitted curve in the direction sought with a large enough effect; inconclusive means small, poorly fitted or top-dose-only effect, or another doubt; inactive means no such curve, though single readings can be large; an effect the other way counts as inactive or inconclusive. Potency means the concentration at half of the fitted maximal effect.

SMILES	Cruzain noTriton	Cruzain Triton
Cc1ccc(Nc2nc3ccccc3s2)cc1	7.6%	-10.4%
Oc1ccc(Br)cc1-c1cc(-c2ccc(Cl)cc2)n[nH]1	31.6µM*	8.2%
O=c1c2sc3ccccc3c2n(Cc2cccc(C(F)(F)F)c2)c(=O)n1Cc1ccc(F)cc1	-1.2%	7.1%
S=C(Nc1ccccc1)Nc1nc2ccccc2n1CCOc1ccc(Br)cc1	7.94µM*	2.6%
CS(=O)(=O)Nc1cccc(-c2ccc3ncnc(NC4CC4)c3c2)c1	-5.3%	-2.3%
O=C(Cn1ncc2ccsc2c1=O)N1CCN(c2ccc(Cl)cc2)CC1	-11.4%	-5.8%
CSc1nc2n(n1)C(c1cccc(F)c1)C(C(=O)Nc1ccc(C)cc1C)=C(C)N2 (stereo not drawn)	10µM*	8.2%
Cc1ccc(C)c(N2CCN(C(=O)c3ccc4nc(-c5ccco5)c(-c5ccco5)nc4c3)CC2)c1	0.1%	-2.8%
Cc1ccc(C2=N/C(=C\c3c(C)nn(-c4ccccc4)c3N3CCCC3)C(=O)O2)cc1	1.58µM*	1µM*
O=C(CN1CCN(S(=O)(=O)c2cc(Cl)ccc2Cl)CC1)Nc1cccc(F)c1	-5.6%	-8.5%
COC(=O)C1CN(C#N)N(c2ccc(Cl)cc2)C12c1ccccc1-c1ccccc12 (stereo not drawn)	25.1µM*	-9.2%
CCCn1c(SCC(O)c2cccc(OC)c2)nc2ccccc21 (stereo not drawn)	3.0%	-3.8%
COc1ccc(C)cc1N(C(=O)c1ccccc1)c1nc2ccccc2s1	?	-3.5%
CCN(CCCNC(=O)c1nn(-c2ccc(C)cc2)c(=O)c2c1c1ccccc1n2C)c1cccc(C)c1	1.9%	-0.9%
Cc1cccc(NC(=O)C(=O)NCCc2csc(-c3ccc(C(F)(F)F)cc3)n2)c1C	-2.9%	-0.3%
Clc1ccc(CCNc2nc3cc(Cl)c(Cl)cc3n3cnnc23)cc1	-7.6%	1.2%
CN(C)c1ccc(/C=C/C(=O)c2cccc(Br)c2)cc1	-3.9%	-1.7%
CCOC(=O)c1c(C)n(-c2ccccc2)c2ccc(OC(=O)c3ccccc3NC(=O)C(C)(C)C)cc12	-12.2%	-0.5%
O=[N+]([O-])c1cc(S(=O)(=O)N2CCCC2)ccc1N/N=C1/CCCc2ccccc21	15.8µM*	-6.5%
O=C1C(=O)N(C2CCN(C(=O)c3ccccc3Cl)CC2)CCN1Cc1ccc(F)cc1	-4.1%	1.7%
Cc1ccc(C)c(N2CCN(C(=O)C(CC(C)C)NS(=O)(=O)c3ccc4nc(C)sc4c3)CC2)c1 (stereo not drawn)	29.8%	-2.3%
CCC(=O)Nc1nc(C)c(-c2csc(Nc3ccc(S(=O)(=O)Nc4cc(C)on4)cc3)n2)s1	-17.8%	-0.9%
COC(=O)c1c(-c2cccs2)csc1NC(=O)COc1c(C)ccc(C)c1C	25.1µM*	-7.7%
COc1cc(Cl)c(S(=O)(=O)N2CCN(c3c(C)cccc3C)CC2)cc1Cl	20µM*	-3.1%
COC(=O)c1cc2sc(C)cc2n1CC(=O)Nc1ccc(C)c(C)c1	-2.9%	-1.7%
SMILES	Cruzain noTriton	Cruzain Triton
Cc1ccccc1-n1c(SCC(=O)N/N=C/c2c(C)nn(-c3ccccc3)c2C)nc2ccccc2c1=O	?	-2.7%
CCc1ccc(Sc2cc(C(=O)NCc3cccc(OC)c3)c3ccccc3n2)cc1	-6.8%	0.1%
Cc1ccc2nc(SC(C)C(=O)NC3CCCc4ccccc43)[nH]c2c1 (stereo not drawn)	-9.0%	10µM*
CCOc1ccc(Nc2oc(-c3ccc(Cl)cc3)nc2C#N)cc1	?	1.7%
COc1ccc2[nH]cc(CCNc3ccnc(-c4cccc(NS(C)(=O)=O)c4)n3)c2c1	0.5%	-4.2%
CCOc1ccc(CCNC(=O)c2cc3c(-c4ccccc4F)nn(C)c3s2)cc1OCC	?	-3.5%
O=C(NCc1ccc(Cl)cc1)c1cc(S(=O)(=O)N2CCCCC2)c[nH]1	20µM*	?
COC(=O)c1ccc2c(=O)n(Cc3ccco3)c(SCC(=O)Nc3ccc(C)c(Cl)c3)nc2c1	6.31µM*	6.5%
O=C(CNC(=O)C1CCCCC1)OCc1cc(=O)oc2ccc3ccccc3c12	-19.6%	3.16µM*
COc1ccc(N2CCN(CC(=O)Nc3nnc(-c4ccccc4)s3)CC2)cc1	25.1µM*	0.6%
COc1ccc2nc(NC(=O)CCc3nc(-c4ccccc4F)no3)sc2c1	7.94µM*	0.4%
O=C(Nc1ccc([N+](=O)[O-])cc1)Nc1nc(-c2ccc(Cl)s2)cs1	5.01µM*	-0.6%
O=C(c1ccc(COc2ccc(F)cc2)o1)n1cccn1	12.6µM*	15.8µM*
CNc1ncc(C(=O)c2ccc(Cl)c(Cl)c2)s1	-11.5%	-8.9%
CCOc1ccccc1NC(=O)CSc1nc2ccccc2c2nc(CCn3cncc3C)nn12	-3.2%	0.2%
CCN(CC)S(=O)(=O)c1ccc(NC(=O)CN(c2ccccc2)S(=O)(=O)N(C)C)cc1	11.9%	-6.2%
COc1ccc(NC(=O)CC2C(=O)N(c3cccc(OC)c3)C(=O)N2Cc2ccc3c(c2)OCO3)cc1 (stereo not drawn)	2.1%	-1.0%
Fc1ccc(C2=NC(c3cccc(C(F)(F)F)c3)=Nc3ccccc3N2)cc1	?	-8.9%
N#CCC(=N)N1CCN(c2cccc(Cl)c2)CC1	12.6µM*	0.4%
Cc1ccc2nc(SCC(=O)NCc3ccco3)c(C#N)cc2c1	25.1µM*	2.5%
CCC1=Nc2cc(C(=O)NCc3ccccc3OC)ccc2Sc2ccc(Cl)cc21	31.6µM*	0.9%
CN(C)S(=O)(=O)c1cccc(C(=O)C2=C3SC=C(c4ccccc4)N3CC2)c1	25.1µM*	-3.7%
Cc1cc(C)cc(OC(C)C(=O)Nc2nonc2-c2ccc(Br)cc2)c1 (stereo not drawn)	-3.8%	-2.6%
Cc1ccc2[nH]cc(C(c3ccccc3)c3ccc(C)s3)c2c1 (stereo not drawn)	-23.5%	-2.7%
CC(=O)NCCNc1ncnc2ccc(-c3ccc4c(c3)OCO4)cc12	-8.3%	-5.5%
SMILES	Cruzain noTriton	Cruzain Triton
O=C(Cn1cnc2nc3c(cc2c1=O)CCCC3)N1CCN(c2ccccc2)CC1	-5.1%	-2.6%
CCOC(=O)c1ccc(NC(=O)Cn2cc(C(=O)C3CC3)c3ccccc32)cc1	13.3%	-9.9%
O=C(Nc1ccc(-c2nc3ccc(NC(=O)c4cccs4)cc3[nH]2)cc1)c1cccs1	25.1µM*	11.2µM*
CCCCC[C@H](O)/C=C/C=C\C/C=C\C=C\[C@@H](O)CCCC(=O)O	-5.2%	4.9%
Cc1cc(-c2csc(N)n2)c(C)n1C	?	-29.6%
CC(/C=N/NC(=S)Nc1cccc(S(=O)(=O)N(C)C)c1)c1ccccc1 (stereo not drawn)	-28.0%	-3.3%
COC(=O)c1c(-c2cccs2)csc1NC(=O)COc1ccc(C(C)(C)C)cc1	25.1µM*	-4.3%
O=C(/C=C1\NC2(CCCC2)Cc2ccccc21)C(=O)N/N=C/c1ccccc1O	25.1µM*	0.7%
COc1cc2c(cc1OC)-c1cc(N3CCCc4ccccc43)nc(=O)n1CC2	20.5%	-10.1%
Cc1ccccc1OCCn1c(CCNC(=O)C(C)C)nc2ccccc21	1.4%	-4.1%
CCOC(=O)c1cccc(-n2nnc3c(sc4nc(C)c(Br)c(C)c43)c2=O)c1	1.8%	2.4%
C/C=C\C[C@H](C)[C@H](O)[C@H]1C(=O)N[C@@H](CC)C(=O)N(C)CC(=O)N(C)[C@@H](CC(C)C)C(=O)N[C@@H](C(C)C)C(=O)N(C)[C@@H](CC(C)C)C(=O)N[C@@H](C)C(=O)N[C@@H](C)C(=O)N(C)[C@@H](CC(C)C)C(=O)N(C)[C@@H](CC(C)C)C(=O)N(C)[C@@H](C(C)C)C(=O)N1C	.	-4.4%
O=C1C(Cl)=C(N2CCOCC2)C(=O)N1c1cccc(Cl)c1	12.6µM*	12.6µM*
Cn1c(=O)cnc2cnc(Nc3ccccc3)nc21	25.1µM*	-5.8%
COC(=O)CSc1nnc([C@H](CC(C)C)NC(=O)OC(C)(C)C)o1	-24.0%	?
Cc1cc(C)cc(NC(=O)Cn2cc(C(=O)c3cccs3)c3ccccc32)c1	-20.4%	-4.9%
COc1ccc(NC(=O)c2csc3c2CCCC3)cc1	-6.1%	-3.4%
COc1cccc([C@@H]2Oc3ccc(OC)cc3C[C@H]2OC(=O)Nc2cc(OC)c(OC)c(OC)c2)c1	24.1%	1.4%
Cc1ccc(NC(=O)Cn2c(=O)n(Cc3nc(-c4ccccc4)no3)c(=O)c3cc4c(cc32)OCO4)c(C)c1	-19.8%	-0.2%
CCOc1ccc(NCc2nc3ccccc3n2CCOc2ccc(C)cc2)cc1	-9.4%	-8.5%
